# Reference: PubChem BioAssay
# Active and inactive are the calls of the source. Unless noted, no rule for the calls is given here.
# Experiments:
# [1] = compounds binding Alexa647 anti-His antibody – biochemical, small-molecule microarray, 635 nm fluorescence, artefact control for SMM control protein annotation, primary screen (AID 1128); details: higher = more signal;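 also: score merges feature fluorescence with signal-to-noise for each printed compound spot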
# [2] = system: Human papillomavirus type 1a E7 protein (residues 1-88); test: HPV1a E7 small-molecule binders, primary screen, biochemical, small-molecule microarray, residues 1-88, 635 nm (AID 1129); details: small-molecule microarray binding, fluorescence 635 nm; higher = more signal
# [3] = target: Focal adhesion kinase 1 (Homo sapiens) (UniProt Q05397); test: PTK2 protein binding on printed compound slides – biochemical, small-molecule microarray, 635/667 nm fluorescence, BSA, DTT, primary screen (AID 1130); details: 635 nm fluorescence, higher = more signal;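 also: composite of spot emission at 667 nm and signal to noise over triplicate slides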
# [4] = system: Fibrinogen (Alexa647-labelled); test: Alexa647-fibrinogen binding to printed small molecules – biochemical, small-molecule microarray, 635/667 nm fluorescence, artefact control for SMM control-protein annotation, profiling panel (AID 1131); details: fibrinogen-A647 binding fluorescence, higher = more signal;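 also: z-score merges 667 nm fluorescence with per-spot signal-to-noise over triplicate slides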
# [5] = target: Follistatin (Homo sapiens) (UniProt P19883); test: FST protein binding to printed compounds – biochemical, small-molecule microarray, 635/667 nm fluorescence, primary screen (AID 1132); details: 635 nm fluorescence, higher = more signal
# [6] = target: Fibroblast growth factor 2 (Homo sapiens) (UniProt P09038); test: basic fibroblast growth factor binding to printed compounds – biochemical, small-molecule microarray, 635/667 nm fluorescence, primary screen (AID 1133); details: FGF2, fluorescence 635/667, higher = more signal
# [7] = JC-1 mitochondrial potential readout, lung cancer cells – cell-based, A549, JC-1 fluorescence, basal, 24 h, 100 nL, profiling panel (AID 1138); details: higher = more signal;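 also: A549 lung adenocarcinoma cells under basal conditions with no added stimulus; test concentration not given here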
# Lefty1 = Lefty1 protein binding to printed compounds – biochemical, small-molecule microarray, 635/667 nm fluorescence, primary screen (AID 1139); details: fluorescence 635/667, higher = more signal
# [8] = system: wheat germ agglutinin (Triticum aestivum), Alexa647-labelled; test: Alexa647-WGA lectin binding to printed small molecules – biochemical, small-molecule microarray, 635/667 nm fluorescence, artefact control for SMM control-protein annotation, profiling panel (AID 1140); details: WGA-A647 binding, 635 nm fluorescence, higher = more signal;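 also: score merges 667 nm feature emission with signal to noise over triplicate slides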
# [9] = target: Luciferin 4-monooxygenase (Photinus pyralis) (UniProt P08659); test: inhibition of purified Photinus pyralis luciferase – biochemical, luminescence, purified enzyme, 2006 set, primary screen (AID 1141); details: purified firefly luciferase, SteadyGlo luminescence, 30 min; higher = more signal, called active from +8 up or from −8 down;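 also: cell-free assay with purified firefly luciferase at 100 ng per well in PBS; test concentration not given here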
# [10] = system: Wnt5a (protein binding on small-molecule microarray); test: small molecules binding Wnt5a protein – biophysical, small-molecule microarray, 635/667 nm fluorescence, primary screen (AID 1142); details: 635 nm fluorescence, higher = more signal;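 also: fluorescence read at 667 nm with signal to noise per printed feature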
# [11] = ATP-based viability of Huh7 replicon cells – cell-based, CellTiter-Glo luminescence, basal, 48 h, cytotoxicity control for HCV replication inhibitor project, primary screen (AID 1143); details: higher = more signal, called active from +8 up or from −8 down;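 also: Huh7 hepatoma cells carrying a hepatitis C replication reporter with no stimulus; test concentration not given here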
# [12] = Pseudomonas biofilm growth suppression – PAO1 strain, BacTiter-Glo luminescence, LB-PBS, primary screen (AID 1144); details: P. aeruginosa PAO1 biofilm, 12 h, higher = more signal
# [13] = basal CRE-LacZ reporter activity in PC12 – cell-based, unstimulated, primary screen (AID 1145); details: no forskolin, luminescence, 4.5 h, higher = more signal, called active from +8 up or from −8 down
# [14] = forskolin-driven CRE-LacZ activity in PC12 – cell-based, CRE-LacZ reporter, forskolin-stimulated, primary screen (AID 1146); details: luminescence, 4.5 h, higher = more signal, called active from +8 up or from −8 down;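 also: PC12 cells with 6xCRE LacZ reporter stimulated by forskolin 10 µM; beta-galactosidase reporter signal reflecting CREB driven transcription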
# [15] = target: Streptavidin (Streptomyces avidinii) (UniProt P22629); test: compounds binding control protein streptavidin – biophysical, small-molecule microarray, 635/667 nm fluorescence, artefact control for SMM compound annotation, primary screen (AID 1147); details: higher = more signal;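 also: signal reflects streptavidin binding to arrayed compounds as a control protein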
# [16] = probe aInhba binding on compound microarray – biochemical, small-molecule microarray, 635/667 nm fluorescence, primary screen (AID 1148); details: higher = more signal;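 also: score merges 667nm spot fluorescence with signal-to-noise for antibody binding to printed compounds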
# Torsin-1A (Homo sapiens) [17] = target: Torsin-1A (Homo sapiens) (UniProt O14656); test: TOR1A wild-type binding on microarray – cell lysate, small-molecule microarray, lysate, 635/667 nm, primary screen (AID 1149); details: COS7 hTOR1A-WT lysate, 635 nm fluorescence, higher = more signal
# Torsin-1A (Homo sapiens) [18] = target: Torsin-1A (Homo sapiens) (UniProt O14656); test: torsin A mutant lysate binding on microarrays – cell lysate, small-molecule microarray, COS7 lysate, 635/667 nm fluorescence, primary screen (AID 1150); details: COS7 hTOR1A mutant lysate, 635 nm fluorescence, higher = more signal;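 also: score pools 667 nm emission and signal to noise measuring lysate protein binding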
# [19] = system: Sonic hedgehog protein (Shh); test: Sonic hedgehog microarray binding compounds – biochemical, small-molecule microarray, 635/667 nm fluorescence, primary screen (AID 1151); details: 635 nm fluorescence, higher = more signal;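 also: Shh protein binding to compounds spotted on small-molecule microarray slides; score combines spot fluorescence intensity with signal-to-noise across triplicate slides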
# Chain of Streptavidin (Streptomyces avidinii) (P22629 whole entry, looked up): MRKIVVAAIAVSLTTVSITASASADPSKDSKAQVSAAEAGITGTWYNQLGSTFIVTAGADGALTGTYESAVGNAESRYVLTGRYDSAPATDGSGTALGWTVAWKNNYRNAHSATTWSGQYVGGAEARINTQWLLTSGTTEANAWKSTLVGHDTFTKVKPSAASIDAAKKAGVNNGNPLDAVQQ
# Chain of Follistatin (Homo sapiens) (P19883 whole entry, looked up): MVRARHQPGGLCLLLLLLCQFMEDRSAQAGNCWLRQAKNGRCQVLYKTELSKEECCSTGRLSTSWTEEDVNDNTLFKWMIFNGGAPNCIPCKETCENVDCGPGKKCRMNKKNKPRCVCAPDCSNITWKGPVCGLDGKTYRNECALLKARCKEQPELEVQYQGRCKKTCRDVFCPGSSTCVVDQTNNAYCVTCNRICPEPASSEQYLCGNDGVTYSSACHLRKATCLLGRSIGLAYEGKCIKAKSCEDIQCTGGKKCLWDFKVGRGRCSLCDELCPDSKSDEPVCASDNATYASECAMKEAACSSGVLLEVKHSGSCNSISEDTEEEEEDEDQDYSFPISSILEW
# Chain of Fibroblast growth factor 2 (Homo sapiens) (P09038 whole entry, looked up): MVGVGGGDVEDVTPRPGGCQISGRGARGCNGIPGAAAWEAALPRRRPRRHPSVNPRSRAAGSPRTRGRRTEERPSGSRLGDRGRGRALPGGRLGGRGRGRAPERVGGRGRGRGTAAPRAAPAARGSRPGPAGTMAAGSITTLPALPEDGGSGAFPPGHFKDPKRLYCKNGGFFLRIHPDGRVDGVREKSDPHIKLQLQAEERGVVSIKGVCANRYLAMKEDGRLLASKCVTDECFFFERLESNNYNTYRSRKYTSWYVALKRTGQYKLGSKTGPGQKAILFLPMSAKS
# Chain of Focal adhesion kinase 1 (Homo sapiens) (Q05397 whole entry, looked up): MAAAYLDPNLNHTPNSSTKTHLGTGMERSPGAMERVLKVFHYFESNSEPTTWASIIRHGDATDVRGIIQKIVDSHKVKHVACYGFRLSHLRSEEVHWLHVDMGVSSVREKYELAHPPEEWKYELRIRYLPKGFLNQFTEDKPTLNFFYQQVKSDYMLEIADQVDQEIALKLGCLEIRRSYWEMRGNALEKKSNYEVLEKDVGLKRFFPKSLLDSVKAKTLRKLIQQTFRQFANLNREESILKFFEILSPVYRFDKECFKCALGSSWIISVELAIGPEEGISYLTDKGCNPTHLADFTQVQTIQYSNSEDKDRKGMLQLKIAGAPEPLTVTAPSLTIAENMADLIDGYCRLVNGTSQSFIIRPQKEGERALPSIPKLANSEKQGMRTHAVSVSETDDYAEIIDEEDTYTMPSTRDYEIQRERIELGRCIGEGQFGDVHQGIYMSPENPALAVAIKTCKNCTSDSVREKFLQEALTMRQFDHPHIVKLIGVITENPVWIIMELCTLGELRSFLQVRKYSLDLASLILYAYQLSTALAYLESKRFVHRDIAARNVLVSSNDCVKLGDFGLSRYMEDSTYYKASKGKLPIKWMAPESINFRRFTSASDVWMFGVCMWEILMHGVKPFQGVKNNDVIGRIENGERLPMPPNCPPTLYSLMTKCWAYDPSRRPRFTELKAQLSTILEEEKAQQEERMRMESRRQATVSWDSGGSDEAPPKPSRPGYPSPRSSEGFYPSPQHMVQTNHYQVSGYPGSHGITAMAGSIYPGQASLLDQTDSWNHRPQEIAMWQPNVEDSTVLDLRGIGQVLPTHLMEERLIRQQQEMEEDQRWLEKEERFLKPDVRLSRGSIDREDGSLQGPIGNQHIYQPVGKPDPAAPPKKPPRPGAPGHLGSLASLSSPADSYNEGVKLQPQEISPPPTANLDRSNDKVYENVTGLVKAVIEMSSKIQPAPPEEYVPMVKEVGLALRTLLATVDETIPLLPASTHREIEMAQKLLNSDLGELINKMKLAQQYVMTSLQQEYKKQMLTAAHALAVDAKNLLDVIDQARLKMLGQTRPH
# Chain of Luciferin 4-monooxygenase (Photinus pyralis) (P08659 whole entry, looked up): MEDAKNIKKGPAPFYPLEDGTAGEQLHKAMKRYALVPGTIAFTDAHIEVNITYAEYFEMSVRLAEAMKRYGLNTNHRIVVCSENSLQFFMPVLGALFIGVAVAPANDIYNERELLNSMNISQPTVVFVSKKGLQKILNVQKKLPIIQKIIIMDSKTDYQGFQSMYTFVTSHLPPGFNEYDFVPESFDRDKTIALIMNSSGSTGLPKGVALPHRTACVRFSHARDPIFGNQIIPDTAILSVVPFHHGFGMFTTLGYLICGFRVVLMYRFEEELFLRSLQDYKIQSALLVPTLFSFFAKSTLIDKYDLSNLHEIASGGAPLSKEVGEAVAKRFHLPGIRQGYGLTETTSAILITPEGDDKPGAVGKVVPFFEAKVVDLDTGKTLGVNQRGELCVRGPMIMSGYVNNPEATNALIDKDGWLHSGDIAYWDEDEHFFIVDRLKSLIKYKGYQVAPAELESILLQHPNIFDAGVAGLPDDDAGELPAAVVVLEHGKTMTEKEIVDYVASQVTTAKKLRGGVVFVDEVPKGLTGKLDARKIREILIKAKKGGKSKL
# Chain of Torsin-1A (Homo sapiens) (O14656 whole entry, looked up): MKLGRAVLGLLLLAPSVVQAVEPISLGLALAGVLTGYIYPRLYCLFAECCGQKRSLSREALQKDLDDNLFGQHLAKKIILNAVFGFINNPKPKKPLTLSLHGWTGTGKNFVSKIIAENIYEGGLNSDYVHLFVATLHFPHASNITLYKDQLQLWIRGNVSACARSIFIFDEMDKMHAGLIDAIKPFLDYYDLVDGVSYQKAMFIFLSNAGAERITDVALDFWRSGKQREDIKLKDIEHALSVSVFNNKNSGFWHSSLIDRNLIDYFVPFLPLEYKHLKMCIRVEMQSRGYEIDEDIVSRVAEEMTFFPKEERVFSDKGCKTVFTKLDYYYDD
Compound,composite z-score [1],composite z-score [2],composite z-score [3],composite z-score [4],composite z-score [5],composite z-score [6],z-score [7],composite z-score (Lefty1),composite z-score [8],z-score [9],composite z-score [10],z-score [11],z-score [12],z-score [13],z-score [14],composite z-score [15],composite z-score [16],composite z-score (Torsin-1A (Homo sapiens) [17]),composite z-score (Torsin-1A (Homo sapiens) [18]),composite z-score [19]
COc1ccc(C(=O)Nc2cccc(CN3C(=O)[C@@]4(O[C@@H](CCn5cc([C@H](O)c6ccccc6)nn5)[C@H]([Si](C)(C)c5ccc(OC)cc5)[C@H]4C)c4ccccc43)c2)cc1,0.669,0.138,0.638,0.528,1.19,0.612,-0.175,1.01,0.443,0.39 (inactive),0.417,-6.59 (inactive),-0.301 (inactive),0.833 (inactive),0.834 (inactive),0.0185,0.0714,-0.12,0.377,1.89
Cc1ccc(S[C@]2(C(=O)NCCN3CCOCC3)CC(=O)N(C3CCCCC3)[C@@H]2c2ccc(CO)cc2)cc1,1.81,1.21,1.02,0.611,0.102,-0.262,1.63,-0.299,0.211,-0.125 (inactive),-0.0482,-0.0065 (inactive),0.314 (inactive),0.802 (inactive),0.893 (inactive),0.893,0.0422,0.18,0.783,0.318
Cc1ccc(S(=O)(=O)N2CC(C(=O)O)=CCC2c2ccccc2)cc1 (stereo not given),-0.67,-0.2,0.223,-0.275,-1.22,-1.14,-1.33,-0.946,0.0972,1.52 (inactive),-0.0669,0.0982 (inactive),-0.153 (inactive),-0.266 (inactive),0.222 (inactive),-0.134,-0.128,1.08,-0.307,-0.861
COc1c(C)cc(-c2cc3c(c(-c4ccccc4)n2)[Si](C(C)C)(C(C)C)O[C@H]3c2ccccc2)cc1C,0.235,-0.26,-0.0638,-0.243,0.145,-0.212,0.125,0.377,0.124,0.407 (inactive),-0.0797,0.393 (inactive),-0.0188 (inactive),-0.244 (inactive),-0.0226 (inactive),-0.0096,-0.119,-0.381,-0.22,0.618
C=CCN1C(=O)[C@]2(Cc3ccccc31)N=C(c1ccc(OCCCO)cc1)O[C@@H]2c1ccccc1,0.599,1.22,0.436,0.585,1.36,1.65,0.188,0.366,0.322,-1.39 (inactive),1.2,-3.54 (inactive),-0.324 (inactive),-0.146 (inactive),-0.436 (inactive),0.586,-0.0645,0.154,0.512,0.308
C[N+](C)(C)CCCC[C@@H]1NC(=O)[C@@H]2C[C@H](C(=O)NCCCCCCNC(=O)CS)[C@H](c3cccc(OCCO)c3)N2C1=O,1.89,-0.208,-0.379,0.552,1.27,1.2,0.332,1.29,0.585,-1.45 (inactive),-0.326,0.214 (inactive),-0.555 (inactive),-0.671 (inactive),-0.29 (inactive),-1.12,-0.231,0.23,1.87,1.54
COc1ccc([Si](C)(C)[C@H]2[C@H](CC(=O)N3CCC[C@H]3CO)O[C@@]3(C(=O)N(Cc4cccc(N5CCC5=O)c4)c4ccccc43)[C@@H]2C)cc1,0.744,1.24,0.474,0.734,1.36,1.55,1.4,1.38,0.532,-0.493 (inactive),0.749,-3.02 (inactive),0.596 (inactive),1.66 (inactive),-1.2 (inactive),0.0783,-0.0132,0.633,0.594,1.49
NC(=O)NCC#Cc1ccc2c(c1)[C@]1(C(=O)N2)[C@H](c2ccccc2OCCO)N2[C@H](c3ccccc3)[C@H](c3ccccc3)OC(=O)[C@H]2[C@@H]1C(=O)N1CCCCCCC1,0.443,1.25,2.2,0.505,1.37,0.927,-0.724,0.912,1.46,-0.87 (inactive),0.723,-1.57 (inactive),0.433 (inactive),0.802 (inactive),0.109 (inactive),2.48,1.88,2.04,1.28,1.05
C#C[C@H]1Oc2ccccc2S(=O)(=O)N2CCC[C@@H]12,-0.233,-0.704,-0.434,-0.597,0.963,0.0278,0.092,1.51,-0.719,0.119 (inactive),-0.0713,-0.0352 (inactive),-0.0287 (inactive),0.126 (inactive),1.3 (inactive),-0.14,-0.278,0.461,0.512,1.63
Cc1ccc(S[C@]2(C(=O)NCC(F)(F)F)CC(=O)N(C3Cc4ccccc4C3)[C@@H]2c2ccc(CO)cc2I)cc1,-1.2,-0.38,-0.493,-0.161,-1.14,-1.01,0.496,-1.36,0.0728,-0.727 (inactive),-0.465,-1.42 (inactive),-0.46 (inactive),-0.231 (inactive),0.0489 (inactive),-0.457,-0.0471,0.108,-0.248,-0.703
